About 79,000 compounds went through this panel and 15% of them were active in at least one assay; those are over-represented in the sample as a whole. Values without a mark were called inactive. Active and inactive are the calls of the source. Cut-off read from the data, not from the text of the source: active = growth inhibition above about 70%; inactive = the rest.
Assays:
[1] = NCI Yeast Anticancer Drug Screen. Data for the rad50 strain (AID 155);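 note: 0% = growth of vehicle-only cultures of the same strain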; conditions: S. cerevisiae rad50 strain growth inhibition, active compounds read high
Procedure, shortened: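 Compounds were tested on a yeast strain with an engineered DNA damage repair alteration; the reported value is growth inhibition normalised to vehicle treatment.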

[2] = NCI Yeast Anticancer Drug Screen. Data for the mec2-1 strain (AID 157); conditions: S. cerevisiae mec2-1 strain, active compounds read high
Procedure, shortened: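 Growth inhibition is read against vehicle-treated controls after compound exposure of the mec2-1 yeast strain, which is defective in DNA damage repair or cell cycle control.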

[3] = NCI Yeast Anticancer Drug Screen. Data for the sgs1 mgt1 strain (AID 161);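 note: 0% = growth of cultures given vehicle only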; conditions: S. cerevisiae sgs1 mgt1 strain, active compounds read high
Procedure, shortened: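 Yeast cells carrying a defined DNA-repair defect were exposed to test compounds. Growth inhibition was measured relative to vehicle-treated controls.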

[4] = NCI Yeast Anticancer Drug Screen. Data for the cln2 rad14 strain (AID 165);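 note: 0% = growth equal to vehicle treated cultures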; conditions: S. cerevisiae cln2 rad14 strain, active compounds read high
Procedure, shortened: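 Growth inhibition, relative to vehicle-treated controls, is the read-out. The test organism is a yeast strain with defined genetic alterations, cln2 rad14.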

[5] = NCI Yeast Anticancer Drug Screen. Data for the bub3 strain (AID 167); conditions: S. cerevisiae bub3 mutant strain, active compounds read high
Procedure, shortened: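 Growth of a checkpoint-deficient yeast mutant is measured after compound exposure. Values represent inhibition relative to vehicle.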

[6] = NCI Yeast Anticancer Drug Screen. Data for the mlh1 rad18 strain (AID 175); conditions: S. cerevisiae mlh1 rad18 strain growth inhibition, active compounds read high
Procedure, shortened: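 Cells of a genetically altered yeast strain, deficient in DNA damage repair, were treated with compound. Their growth was then compared with that of vehicle-treated cultures to give inhibition.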

[7] = at 5.0 µM (retest, dose inferred, filed as 0.5)
[8] = at 50.0 µM (retest, dose inferred, filed as 5.0)

Compound	growth inhibition [1, 7]	growth inhibition [1, 8]	growth inhibition ([1]; at 50.0 µM)	growth inhibition [2, 7]	growth inhibition [2, 8]	growth inhibition ([2]; at 50.0 µM)	growth inhibition [3, 7]	growth inhibition [3, 8]	growth inhibition ([3]; at 50.0 µM)	growth inhibition [4, 7]	growth inhibition [4, 8]	growth inhibition ([4]; at 50.0 µM)	growth inhibition [5, 7]	growth inhibition [5, 8]	growth inhibition ([5]; at 50.0 µM)	growth inhibition [6, 7]	growth inhibition [6, 8]	growth inhibition ([6]; at 50.0 µM)
NC(CS/C(Cl)=C/Cl)C(=O)O (configuration not stated)	48%	92% (active)	92.3% (active)	47%	96% (active)	93.8% (active)	34%	94% (active)	93.5% (active)	41%	96% (active)	92.3% (active)	19%	94% (active)	89.4% (active)	89% (active)	97% (active)	97.5% (active)
Cc1c2c(c(C)c3c[n+](C)ccc13)Oc1ccccc1O2	18%	24%	25.4%	12%	19%	61.6%	11%	21%	80.5% (active)	17%	20%	62.1%	28%	31%	85.6% (active)	24%	15%	-20.6%
CCCCCCCCCCCC(=O)OC(C)C(=O)NCCCC (configuration not stated)	0%	21%	-18.2%	0%	18%	13.6%	2%	68%	-2.05%	-2%	-3%	26.4%	-1%	9%	-5.95%	-17%	32%	75.2% (active)
O=C1CSC(=S)N1Cc1cccnc1	1%	19%	45.4%	4%	47%	34%	6%	24%	42.9%	32%	33%	1.95%	-22%	48%	61.8%	-4%	72% (active)	54.9%
N=C1C(=N)c2ccccc2-c2ccccc21	9%	99% (active)	88.8% (active)	25%	100% (active)	91.2% (active)	17%	38%	91.9% (active)	18%	87% (active)	91.7% (active)	11%	99% (active)	89.6% (active)	19%	99% (active)	89.2% (active)
O=C(c1ccccc1)C(Br)C(Br)c1ccccc1 (configuration not stated)	31%	96% (active)	97.7% (active)	27%	98% (active)	98.8% (active)	38%	97% (active)	43.2%	18%	84% (active)	39.8%	22%	97% (active)	98.8% (active)	43%	95% (active)	97.2% (active)
CCN(CC)CCNC(Cc1ccccc1)c1ccc(OCc2ccccc2)cc1 (configuration not stated)	39%	98% (active)	86.7% (active)	28%	98% (active)	42.4%	42%	99% (active)	72% (active)	35%	94% (active)	57.2%	49%	99% (active)	87.6% (active)	47%	98% (active)	84.8% (active)
Cc1cc(C(=C2C=CC(=Nc3ccccc3)C=C2)c2ccc(Nc3ccccc3)cc2)ccc1N	6%	60%	43.8%	7%	82% (active)	88.4% (active)	-5%	79% (active)	65.3%	-8%	69%	25.5%	30%	75% (active)	83.3% (active)	13%	71% (active)	-23.6%
CC1(C)CCC[C@]2(C)[C@@H](C=O)C(C=O)=CC[C@@H]12	25%	90% (active)	91.3% (active)	23%	96% (active)	90.8% (active)	22%	84% (active)	88.4% (active)	23%	81% (active)	90.2% (active)	19%	88% (active)	90.3% (active)	21%	91% (active)	86.9% (active)
Nc1nc(N)c2cc(Sc3cccc(C(F)(F)F)c3)ccc2n1	21%	77% (active)	68.5%	18%	75% (active)	53%	15%	97% (active)	79.1% (active)	22%	26%	87.7% (active)	17%	74% (active)	23.9%	22%	93% (active)	88.8% (active)
CC1CC(C)(C)OB(OC(C)CC(C)(C)OB2OC(C)CC(C)(C)O2)O1 (configuration not stated)	-4%	-35%	9.6%	-1%	-39%	15.7%	-4%	-35%	22.6%	2%	-43%	83% (active)	1%	-33%	17.7%	0%	-34%	-32.9%
CCOC(=O)NC(/C=C/c1ccccc1)NC(=O)OCC	-2%	-27%	61.8%	-1%	-31%	29.6%	-4%	-29%	30.1%	5%	-33%	29.9%	2%	-20%	11.8%	1%	-26%	83.6% (active)
O=C(c1ccc(O)c(Br)c1)c1ccc(O)c(Br)c1	43%	99% (active)	28.7%	76% (active)	99% (active)	76% (active)	44%	99% (active)	64.4%	83% (active)	99% (active)	43.5%	83% (active)	99% (active)	82.7% (active)	76% (active)	99% (active)	88% (active)
CC(CSc1n[nH]c(=S)s1)c1ccccc1 (configuration not stated)	7%	93% (active)	97.1% (active)	11%	96% (active)	95.8% (active)	14%	96% (active)	95.8% (active)	1%	93% (active)	95.2% (active)	23%	94% (active)	96.3% (active)	12%	94% (active)	95.1% (active)
O=C(NOC(=O)c1ccccc1)c1ccccc1	93% (active)	98% (active)	99.3% (active)	64%	99% (active)	99.5% (active)	82% (active)	99% (active)	99.5% (active)	31%	99% (active)	99.3% (active)	65%	99% (active)	99.3% (active)	93% (active)	99% (active)	99.3% (active)
NNc1ccc(Cl)cc1Cl	79% (active)	97% (active)	98.4% (active)	54%	99% (active)	99.4% (active)	66%	98% (active)	50.6%	75% (active)	99% (active)	58.6%	85% (active)	98% (active)	98.8% (active)	77% (active)	98% (active)	48.1%
N=C(N)Sc1cccc[n+]1[O-]	99% (active)	99% (active)	98.8% (active)	99% (active)	99% (active)	98.9% (active)	100% (active)	99% (active)	98.2% (active)	98% (active)	98% (active)	97.4% (active)	100% (active)	99% (active)	99% (active)	99% (active)	99% (active)	98.2% (active)
CCOC(=O)C1C(C(C)C)C2(C#N)C(=N)OC1(C)C2(C#N)C#N (configuration not stated)	15%	63%	44.8%	6%	53%	52.2%	19%	58%	49.8%	6%	37%	30.2%	14%	62%	39.5%	18%	72% (active)	42.5%
Cc1nn(CCO)c(C)c1N=[N+]([O-])c1c(C)nn(CCO)c1C	12%	98% (active)	88.8% (active)	12%	98% (active)	91.8% (active)	24%	98% (active)	89.3% (active)	9%	95% (active)	86% (active)	20%	97% (active)	90.6% (active)	27%	98% (active)	89.1% (active)
